Laboratory results published in the supplement of paper PMC10849652.
About 7,900 targets were measured; listed, in parts, are those with a hit and a random draw of the rest. About 0.6% of all pairs of compound and target were hits.

How the values were obtained:
Test in all cases: log2 fold change, soluble protein after heating vs DMSO (PISA); higher = thermal stabilisation; K562 cells, 10 uM, 30 min; active = over 0.2 and 3.5 SD of the protein, either way, in both replicates (recomputed)
saracatinib = compound: CN1CCN(CCOc2cc(OC3CCOCC3)c3c(Nc4c(Cl)ccc5c4OCO5)ncnc3c2)CC1 [saracatinib]
Summary of the method: (§1)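 Quantification of soluble protein used TMTpro 16plex LC-MS/MS, with channel sums equalised. Samples were the supernatant after 21,000xg for 90 min of pooled aliquots from K562 cells (2×10^6 cells/mL) treated with 10 μM compound for 30 min, heated for 3 min over 48°C-58°C, and extracted in PBS with 0.5% NP-40 at 4°C. Values, from duplicates, describe thermal stability against control samples on a log2 fold-change scale.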

sotrastaurin = compound: CN1CCN(c2nc(C3=C(c4c[nH]c5ccccc45)C(=O)NC3=O)c3ccccc3n2)CC1 [sotrastaurin]
Summary of the method: as §1

alvocidib = compound: CN1CC[C@H](c2c(O)cc(O)c3c(=O)cc(-c4ccccc4Cl)oc23)[C@H](O)C1 [alvocidib]
Summary of the method: as §1

Tubastatin A = compound: CN1CCc2c(c3ccccc3n2Cc2ccc(C(=O)NO)cc2)C1 [Tubastatin A]
Summary of the method: as §1

[1] = compound: CNC(=O)C1=CC=CC=C1NC2=NC(=NC=C2Cl)NC3=C(C=C(C=C3)N4CCOCC4)OC
Summary of the method: as §1

defactinib = compound: CNC(=O)c1ccc(Nc2ncc(C(F)(F)F)c(NCc3nccnc3N(C)S(C)(=O)=O)n2)cc1 [defactinib]
Summary of the method: as §1

rucaparib = compound: CNCc1ccc(-c2[nH]c3cc(F)cc4c3c2CCNC4=O)cc1 [rucaparib]
Summary of the method: as §1

[2] = compound: CNc1nc(-c2ccc3c(N)n[nH]c3c2)cc(N2C[C@@H](C(=O)NC3CCCCC3)CC[C@H]2C)n1
Summary of the method: as §1

encorafenib = compound: COC(=O)N[C@@H](C)CNc1nccc(-c2cn(C(C)C)nc2-c2cc(Cl)cc(NS(C)(=O)=O)c2F)n1 [encorafenib]
Summary of the method: as §1

[3] = compound: COC(=O)[C@H](CCSC)NC(=O)C1=C(C=C(C=C1)NC[C@H](CS)N)C2=CC=CC=C2
Summary of the method: as §1

Measured: log2 fold change

PNPLA2 (UniProt Q96AD5)
Sequence of UniProt Q96AD5 (Q96AD5 whole entry, looked up): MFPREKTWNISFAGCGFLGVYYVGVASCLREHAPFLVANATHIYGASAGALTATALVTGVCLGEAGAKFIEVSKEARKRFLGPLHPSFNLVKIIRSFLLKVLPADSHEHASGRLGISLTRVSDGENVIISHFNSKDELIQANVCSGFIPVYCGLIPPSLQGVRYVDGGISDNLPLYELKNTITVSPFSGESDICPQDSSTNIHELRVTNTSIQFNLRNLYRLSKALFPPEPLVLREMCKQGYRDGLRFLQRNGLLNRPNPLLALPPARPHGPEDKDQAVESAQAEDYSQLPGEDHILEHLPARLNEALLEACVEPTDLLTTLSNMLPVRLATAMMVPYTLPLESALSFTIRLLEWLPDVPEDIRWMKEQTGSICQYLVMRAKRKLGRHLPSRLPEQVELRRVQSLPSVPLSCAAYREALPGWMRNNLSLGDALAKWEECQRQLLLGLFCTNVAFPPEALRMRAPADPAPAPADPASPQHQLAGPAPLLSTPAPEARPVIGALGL
inactive: saracatinib 0.015 | sotrastaurin -0.028 | alvocidib -0.058 | Tubastatin A -0.034 | [1] -0.039 | defactinib 0 | rucaparib -0.06 | [2] 0.154 | encorafenib -0.012 | [3] -0.056

PPP2R5C isoform 5 (UniProt Q13362)
inactive: saracatinib 0.007 | sotrastaurin -0.018 | alvocidib -0.045 | Tubastatin A 0.014 | [1] -0.02 | defactinib -0.044 | rucaparib -0.019 | [2] 0.023 | encorafenib 0.126 | [3] -0.042

PPP1R35 (UniProt Q8TAP8)
Sequence of UniProt Q8TAP8 (Q8TAP8 whole entry, looked up): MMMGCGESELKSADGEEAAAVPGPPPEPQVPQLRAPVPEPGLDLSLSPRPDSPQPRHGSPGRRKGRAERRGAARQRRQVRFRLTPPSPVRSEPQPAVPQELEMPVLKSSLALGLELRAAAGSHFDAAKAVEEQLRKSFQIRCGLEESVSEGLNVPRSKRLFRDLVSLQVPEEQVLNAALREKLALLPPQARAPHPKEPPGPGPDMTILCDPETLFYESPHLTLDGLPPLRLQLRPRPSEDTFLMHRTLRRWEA
inactive: saracatinib 0.034 | sotrastaurin -0.011 | alvocidib -0.03 | Tubastatin A 0.035 | [1] -0.029 | defactinib -0.007 | rucaparib 0.019 | [2] -0.109 | encorafenib 0.072 | [3] 0.052

PCTP (UniProt Q9UKL6)
Sequence of UniProt Q9UKL6 (Q9UKL6 whole entry, looked up): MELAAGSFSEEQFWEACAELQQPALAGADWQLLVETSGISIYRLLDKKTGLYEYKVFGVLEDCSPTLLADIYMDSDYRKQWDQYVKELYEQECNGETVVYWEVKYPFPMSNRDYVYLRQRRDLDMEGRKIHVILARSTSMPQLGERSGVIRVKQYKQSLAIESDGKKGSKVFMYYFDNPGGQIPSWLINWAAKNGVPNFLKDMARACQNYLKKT
inactive: saracatinib 0.083 | sotrastaurin -0.016 | alvocidib 0.014 | Tubastatin A -0.002 | [1] 0 | defactinib -0.037 | rucaparib -0.056 | [2] 0.039 | encorafenib -0.032 | [3] 0.094

PRMT3 (UniProt O60678)
Sequence of UniProt O60678 (O60678 whole entry, looked up): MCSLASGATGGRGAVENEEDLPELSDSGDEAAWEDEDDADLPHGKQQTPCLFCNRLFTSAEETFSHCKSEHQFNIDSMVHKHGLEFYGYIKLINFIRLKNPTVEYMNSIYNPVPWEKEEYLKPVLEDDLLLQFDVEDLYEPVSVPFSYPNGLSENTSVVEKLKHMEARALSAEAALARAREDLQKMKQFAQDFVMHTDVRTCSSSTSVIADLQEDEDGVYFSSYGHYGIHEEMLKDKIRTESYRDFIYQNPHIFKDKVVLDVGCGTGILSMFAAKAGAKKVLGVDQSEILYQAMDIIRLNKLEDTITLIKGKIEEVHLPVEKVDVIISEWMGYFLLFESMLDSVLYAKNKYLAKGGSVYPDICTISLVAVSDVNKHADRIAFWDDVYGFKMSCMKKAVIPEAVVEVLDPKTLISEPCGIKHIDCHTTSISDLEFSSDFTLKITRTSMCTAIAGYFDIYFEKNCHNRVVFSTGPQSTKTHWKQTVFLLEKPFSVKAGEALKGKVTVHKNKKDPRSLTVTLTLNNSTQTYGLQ
inactive: saracatinib 0.021 | sotrastaurin -0.046 | alvocidib 0 | Tubastatin A -0.017 | [1] 0.058 | defactinib -0.005 | rucaparib 0.035 | [2] 0.011 | encorafenib 0.061 | [3] -0.064

POLR1A (UniProt O95602)
Sequence of UniProt O95602 (O95602 whole entry, looked up): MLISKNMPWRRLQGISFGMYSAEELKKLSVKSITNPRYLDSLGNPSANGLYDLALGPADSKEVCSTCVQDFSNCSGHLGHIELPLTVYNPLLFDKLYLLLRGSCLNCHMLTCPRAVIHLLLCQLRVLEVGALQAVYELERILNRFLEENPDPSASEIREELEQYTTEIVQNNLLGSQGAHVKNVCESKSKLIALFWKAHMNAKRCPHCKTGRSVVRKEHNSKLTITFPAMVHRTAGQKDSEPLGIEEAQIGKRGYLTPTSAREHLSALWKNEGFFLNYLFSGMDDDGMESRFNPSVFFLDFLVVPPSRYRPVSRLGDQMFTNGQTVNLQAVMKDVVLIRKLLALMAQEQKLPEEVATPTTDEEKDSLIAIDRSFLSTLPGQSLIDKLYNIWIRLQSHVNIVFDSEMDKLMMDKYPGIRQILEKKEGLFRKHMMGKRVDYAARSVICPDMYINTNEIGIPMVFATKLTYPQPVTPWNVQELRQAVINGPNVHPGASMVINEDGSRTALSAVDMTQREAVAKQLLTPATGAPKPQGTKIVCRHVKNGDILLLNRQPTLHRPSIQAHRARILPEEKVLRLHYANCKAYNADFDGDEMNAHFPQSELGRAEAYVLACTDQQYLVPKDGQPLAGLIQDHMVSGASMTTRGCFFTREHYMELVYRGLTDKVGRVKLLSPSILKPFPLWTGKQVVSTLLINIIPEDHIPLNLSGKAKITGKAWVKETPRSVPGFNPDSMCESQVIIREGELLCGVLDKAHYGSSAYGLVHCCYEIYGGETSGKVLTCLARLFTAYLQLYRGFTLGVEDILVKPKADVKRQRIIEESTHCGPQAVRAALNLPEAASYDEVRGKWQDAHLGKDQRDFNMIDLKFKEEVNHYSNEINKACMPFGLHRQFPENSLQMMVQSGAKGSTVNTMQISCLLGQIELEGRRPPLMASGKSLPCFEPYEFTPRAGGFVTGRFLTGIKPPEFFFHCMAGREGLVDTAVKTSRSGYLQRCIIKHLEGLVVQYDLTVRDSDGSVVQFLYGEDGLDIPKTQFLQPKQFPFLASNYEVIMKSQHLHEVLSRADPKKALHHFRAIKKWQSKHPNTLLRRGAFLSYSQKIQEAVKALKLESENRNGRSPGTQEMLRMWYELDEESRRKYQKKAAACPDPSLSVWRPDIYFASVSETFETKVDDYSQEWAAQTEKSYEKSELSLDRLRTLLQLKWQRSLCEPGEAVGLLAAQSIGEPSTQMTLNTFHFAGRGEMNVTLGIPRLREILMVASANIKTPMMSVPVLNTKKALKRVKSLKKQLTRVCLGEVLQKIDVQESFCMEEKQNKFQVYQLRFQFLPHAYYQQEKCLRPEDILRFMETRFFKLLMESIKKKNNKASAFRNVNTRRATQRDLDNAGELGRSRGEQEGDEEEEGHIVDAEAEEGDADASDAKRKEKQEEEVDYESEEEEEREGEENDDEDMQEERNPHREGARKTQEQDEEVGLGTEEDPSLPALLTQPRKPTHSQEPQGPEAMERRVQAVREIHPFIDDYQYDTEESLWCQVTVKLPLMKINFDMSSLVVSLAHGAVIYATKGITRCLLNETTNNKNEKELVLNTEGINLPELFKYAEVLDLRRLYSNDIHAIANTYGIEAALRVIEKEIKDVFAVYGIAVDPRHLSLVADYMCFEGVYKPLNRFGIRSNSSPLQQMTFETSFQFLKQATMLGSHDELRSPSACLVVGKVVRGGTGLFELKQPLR
inactive: saracatinib -0.027 | sotrastaurin -0.151 | alvocidib -0.06 | Tubastatin A 0.148 | [1] -0.138 | defactinib -0.011 | rucaparib 0.064 | [2] -0.089 | encorafenib -0.015 | [3] 0.115

RAB11FIP1 (UniProt Q6WKZ4)
Sequence of UniProt Q6WKZ4 (Q6WKZ4 whole entry, looked up): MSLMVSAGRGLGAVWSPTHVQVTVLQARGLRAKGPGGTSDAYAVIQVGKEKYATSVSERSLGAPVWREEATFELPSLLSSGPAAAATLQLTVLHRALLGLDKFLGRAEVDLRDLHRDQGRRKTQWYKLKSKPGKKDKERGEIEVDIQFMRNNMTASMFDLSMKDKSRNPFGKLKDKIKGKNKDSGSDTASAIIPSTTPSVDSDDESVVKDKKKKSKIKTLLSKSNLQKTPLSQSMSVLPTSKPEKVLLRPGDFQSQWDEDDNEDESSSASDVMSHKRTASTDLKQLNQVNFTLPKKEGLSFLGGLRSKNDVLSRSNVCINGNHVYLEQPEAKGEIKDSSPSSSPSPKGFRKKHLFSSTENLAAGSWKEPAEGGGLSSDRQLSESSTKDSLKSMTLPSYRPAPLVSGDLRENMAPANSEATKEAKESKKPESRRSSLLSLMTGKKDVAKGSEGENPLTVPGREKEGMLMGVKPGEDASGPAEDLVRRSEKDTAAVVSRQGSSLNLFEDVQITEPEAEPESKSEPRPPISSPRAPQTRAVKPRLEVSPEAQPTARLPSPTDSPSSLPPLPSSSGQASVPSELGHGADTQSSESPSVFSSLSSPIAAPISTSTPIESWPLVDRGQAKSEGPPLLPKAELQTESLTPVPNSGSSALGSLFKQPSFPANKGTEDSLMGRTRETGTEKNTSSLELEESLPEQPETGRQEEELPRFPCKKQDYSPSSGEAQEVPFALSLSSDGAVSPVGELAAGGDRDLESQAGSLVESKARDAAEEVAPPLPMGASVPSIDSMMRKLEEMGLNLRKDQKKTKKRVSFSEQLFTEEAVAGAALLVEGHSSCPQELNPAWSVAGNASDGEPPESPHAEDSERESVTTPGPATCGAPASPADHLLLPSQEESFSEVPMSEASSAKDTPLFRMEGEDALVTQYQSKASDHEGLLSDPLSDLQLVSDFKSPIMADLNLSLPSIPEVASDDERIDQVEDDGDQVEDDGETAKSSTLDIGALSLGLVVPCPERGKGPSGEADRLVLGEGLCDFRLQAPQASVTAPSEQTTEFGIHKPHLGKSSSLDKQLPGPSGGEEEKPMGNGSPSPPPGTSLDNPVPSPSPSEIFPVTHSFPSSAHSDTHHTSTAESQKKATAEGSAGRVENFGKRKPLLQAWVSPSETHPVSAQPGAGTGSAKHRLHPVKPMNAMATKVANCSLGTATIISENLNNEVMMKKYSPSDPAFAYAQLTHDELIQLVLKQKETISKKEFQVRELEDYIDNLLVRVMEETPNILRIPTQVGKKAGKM
inactive: saracatinib 0.021 | sotrastaurin -0.094 | alvocidib -0.028 | Tubastatin A 0.005 | [1] 0.045 | defactinib -0.16 | rucaparib -0.012 | [2] -0.043 | encorafenib 0.052 | [3] -0.019

PIK3R1 (UniProt P27986)
inactive: saracatinib 0.014 | sotrastaurin 0.001 | alvocidib -0.079 | Tubastatin A -0.017 | [1] -0.014 | defactinib -0.06 | rucaparib 0.052 | [2] 0.022 | encorafenib 0.08 | [3] -0.024

PPT2 isoform 3 (UniProt Q9UMR5)
inactive: saracatinib 0.042 | sotrastaurin 0.022 | alvocidib -0.04 | Tubastatin A 0.018 | [1] 0 | defactinib -0.023 | rucaparib 0.025 | [2] 0.038 | encorafenib -0.003 | [3] 0.029

PIP4K2B (UniProt P78356)
Sequence of UniProt P78356 (P78356 whole entry, looked up): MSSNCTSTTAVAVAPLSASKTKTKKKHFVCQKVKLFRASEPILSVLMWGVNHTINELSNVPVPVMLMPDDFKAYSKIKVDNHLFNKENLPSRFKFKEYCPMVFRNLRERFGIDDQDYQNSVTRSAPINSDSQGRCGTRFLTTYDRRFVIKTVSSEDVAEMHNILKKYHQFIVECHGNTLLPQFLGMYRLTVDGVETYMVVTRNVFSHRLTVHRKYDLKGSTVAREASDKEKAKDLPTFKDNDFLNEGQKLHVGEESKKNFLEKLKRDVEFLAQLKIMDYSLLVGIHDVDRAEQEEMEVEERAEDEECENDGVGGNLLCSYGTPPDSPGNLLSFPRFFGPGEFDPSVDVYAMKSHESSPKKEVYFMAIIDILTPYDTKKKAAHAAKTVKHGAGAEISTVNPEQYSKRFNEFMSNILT
inactive: saracatinib -0.021 | sotrastaurin -0.088 | alvocidib 0.204 | Tubastatin A 0.022 | [1] 0.179 | defactinib 0.176 | rucaparib -0.035 | [2] -0.083 | encorafenib 0.049 | [3] -0.108
